The whole screen tested about 52,000 compounds, of which about 4,300 (8.3%) were called active. Cut-off read from the data, not from the text of the source: active = survival mostly below about 52% (no sharp cut-off); inactive = mostly above about 56%. This excerpt belongs to a sample that is enriched for actives.

Results on 57 compounds are retold here after PubChem BioAssay AID463173 (ICCB-Longwood Screening Facility, Harvard Medical School, 2010).

The test system of this test is DeltatarO mutant. Briefly: growth inhibition of S. aureus wild type versus tarO mutant, primary screen, teichoic acid synthesis inhibitors, RN4220, OD600 (AID 463173). As to conditions: OD600, 18 h, stronger effect = lower value, screened at 18.75 µg/mL (by protocol).
`CCC1CN(C(=O)NCc2ccc(F)cc2)c2ccccc2O1` (configuration not stated): the survival is 67% (inactive).
The value for `COc1ccc(NC2SC(=O)N(c3ccccc3)C2=O)cc1` (configuration not stated) was 105% (inactive); that for `COc1ccc(NC(=O)c2sc3nc(C)c(C(=O)Nc4ccc(Cl)cc4)c(-c4ccc(Br)cc4)c3c2N)cc1` was 57% (inactive); that for `COc1ccc(Cn2c(=O)c3oc4ccccc4c3n(Cc3ccccc3)c2=O)cc1` was 82% (inactive).
Under `CC(C)OCCCN(Cc1ccco1)C(=O)c1cc2c(s1)-c1ccccc1OC2` stands -5% (active).
As to `COc1ccc(CNC(=O)CCS(=O)(=O)c2cc3c4c(c2)CCN4C(=O)CC3)cc1OC`, the survival was 66% (inactive).
As to `CC1CCCN(C(=O)c2cc3c(=O)n(C)c4ccccc4c3s2)C1` (configuration not stated), the survival was 138% (inactive).
On to `COc1ccc(Cn2c(CNS(=O)(=O)c3ccc(C)c(C)c3)nc3cccnc32)cc1`, for which the survival is 17% (active).
The value for `CCCn1ccc2c(OCC(=O)Nc3ccc(C(F)(F)F)cc3)cccc2c1=O` was 75% (inactive); that for `CN(Cc1ccccc1)C(C(=O)NC1CCCCC1)c1ccc(Cl)cc1` (configuration not stated) was 37% (active); that for `O=C(Nc1cc(F)ccc1F)c1cnn2c(C(F)F)cc(-c3ccccc3)nc12` was 130% (inactive).
Under `Clc1nc(Cl)nc(OCCCOc2nc(Cl)nc(Cl)n2)n1` stands 94% (inactive); under `Cc1nn(C(C)C(=O)Nc2ccccc2C(F)(F)F)c(=O)c2c1sc1ccccc12` (configuration not stated), 107% (inactive).
With `Cn1c(=S)[nH]c2c(c1=O)C1(CCCC1)Cc1ccccc1-2`, the survival was 80% (inactive).
The value for `CCOc1ccc(CC(=O)Nc2c(C(=O)c3ccc(C)cc3)oc3ccccc23)cc1OCC` was 52% (inactive); that for `Cn1cc(C(=O)O)c(=O)c2ccccc21` was 80% (inactive); that for `Cc1ccc2nc(COc3cccc(NC(=O)Nc4ccc(C)c(Cl)c4)c3)cc(=O)n2c1` was 25% (active).
As to `COC(=O)C12CC3CC(CC(C(=O)OC)(C1)C3=O)C2=O`, the survival was 116% (inactive).
Under `O=C(Cn1nc2c(cc1=O)CCCC2)NCc1ccc(Cl)cc1` stands 115% (inactive); under `Cc1cccc(Cn2c(CNC(=O)c3ccccc3)nc3ccccc32)c1`, 64% (inactive).
`CCn1c(=O)n(CC2CCC(C(=O)NC(C)C)CC2)c(=O)c2sccc21` (configuration not stated): the survival was 85% (inactive).
Under `COc1cc(OC)c(C2C(C(=O)Nc3ccccc3)=C(C)Nc3ncnn32)cc1OC` (configuration not stated) stands 72% (inactive); under `COc1ccc(-n2nnc(-c3nsc(NC(=O)c4ccc(C)c(C)c4)n3)c2C)cc1Cl`, 126% (inactive); under `O=C(c1ccc(Cl)cc1)n1nc(-c2ccccc2)nc1NCc1ccco1`, 29% (active).
The value for `O=C(O)C1CC(=O)N(CCCN2CCOCC2)C1` (configuration not stated) was 96% (inactive); that for `COc1ccc(S(=O)(=O)N2CCC(c3nnnn3-c3ccccc3)CC2)cc1OC` was 80% (inactive); that for `CCN(CC)CCNC(=O)CCn1c(=O)c2cccn2c2cccnc21` was 87% (inactive).
The value for `CCOC(=O)c1nc(Nc2ccc(C(=O)OCC(C)C)cc2)c2ccccc2n1` was 61% (inactive); that for `Cc1ccc(C)c(NC(=O)c2cnc(N3CCCC3)nc2C)c1` was 94% (inactive).
Take `COc1cc(C(=O)Nc2ccc(OCc3cc(=O)n4ccc(C)cc4n3)cc2)cc(OC)c1OC`: the survival is 8% (active).
In the case of `CN(Cc1ccccc1)S(=O)(=O)c1nnc(NC(=O)c2cccc(Cl)c2)s1`, the survival was 1% (active).
`COc1cc2cc(CN(Cc3ccc4c(c3)OCO4)C(=O)NCc3ccccc3)c(=O)[nH]c2cc1OC`: the survival is 102% (inactive).
In the case of `CCC(CC)c1nn2c(=O)cc(COc3ccc(NC(=O)c4ccccc4C)cc3)nc2s1`, the survival was 81% (inactive).
As for `Cc1cc(C(=O)Nc2ccc(-n3c(C)nc4ccccc4c3=O)cc2)ccc1[N+](=O)[O-]`, the survival was 131% (inactive).
Under `O=C(NCCc1ccc(Cl)cc1)c1ccc2c(c1)N(Cc1ccc(Cl)cc1)C(=O)CS2` stands 50% (inactive); under `Cc1nn(C(C)C(=O)Nc2cccc(F)c2)c(=O)c2c1sc1ccccc12` (configuration not stated), 108% (inactive); under `COc1ccccc1N1CCN(C(=O)c2c(C)oc3ncn(CC(C)C)c(=O)c23)CC1`, 76% (inactive).
Under `Cc1c(Cl)cccc1NC(=O)Cn1c(CCC(=O)O)ccc1-c1cccs1` stands 50% (inactive).
Under `COc1cc(NS(=O)(=O)c2ccc3[nH]c4c(c3c2)CCCCCC4)cc(OC)c1` stands 64% (inactive); under `CCn1nc(C)c2c(-c3ccccc3)cc(=O)n(C(C)C(=O)NCCc3ccc(Cl)cc3)c21` (configuration not stated), 87% (inactive); under `CCOc1ccc(Nc2nc(C)c(NC(=O)c3ccc(C)cc3)c(Nc3ccc(OCC)cc3)n2)cc1`, 123% (inactive).
For `Cc1ccccc1OCC(=O)NCC(c1ccc(Cl)cc1)N1CCCCC1` (configuration not stated), the survival was 66% (inactive).
The value for `COc1ccc(CCCN=C(N)N)cc1Cl` was 105% (inactive); that for `Cc1cccc(C)c1NS(=O)(=O)c1ccc2c(c1)[C@H]1C=CC[C@H]1[C@@H](c1ccc(Cl)cc1)N2` was 53% (inactive).
`COCCN(C(=O)c1ccco1)c1nnc(-c2ccc(F)cc2)s1`: the survival was 58% (inactive).
`COc1ccccc1NC(=O)Cn1c(=O)n(-c2ccccc2Cl)c(=O)c2sc3ccccc3c21`: the survival was 77% (inactive).
For the compound `CCN(c1ccccc1C)S(=O)(=O)c1nnc(NC(=O)c2ccco2)s1`, the survival was 41% (active).
The value for `O=C(/C=C/c1ccccc1)Nc1nc2n(n1)C(c1ccc(F)cc1)C=C(c1ccccc1)N2` (configuration not stated) was 44% (active).
Under `Fc1ccc(-c2nc(-c3cccs3)c(-c3cccs3)[nH]2)cc1` stands 64% (inactive).
The value for `CCOC(=O)C1CCN(C(=O)c2ccc3c(c2)sc2nc(-c4ccccc4)cn23)CC1` was 54% (active); that for `CC(=O)c1cccc(NC(=O)c2cc(-c3ccc(Cl)s3)nc3ccccc23)c1` was 77% (inactive); that for `CCCCCCC1CCC(C(=O)NC(C(=O)O)C(C)C)CC1` (configuration not stated) was 49% (inactive).
As to `Cc1ccc2c(=O)cc(C(=O)Nc3sc4c(c3C(=O)NCC3CCCO3)CCCC4)oc2c1C` (configuration not stated), the survival was 85% (inactive).
The value for `CCOc1cccc(C2c3c(oc4ccccc4c3=O)C(=O)N2c2nc(C)c(C(=O)OC)s2)c1` (configuration not stated) was 51% (inactive); that for `CC(=O)N1CCc2cc(Br)cc(S(=O)(=O)NCCc3cccc(C)c3)c21` was 75% (inactive); that for `Cc1ccc(NC(=O)Cn2nnc(C(=O)NCCc3ccccc3)c2N)cc1Cl` was 105% (inactive).
Under `COc1c(C)cc(S(=O)(=O)Nc2cccc(-c3ccc(N4CCOCC4)nn3)c2)c(C)c1C` stands 91% (inactive).
